Activity calls are given as the source filed them. The calls were made as follows: active = hit-call score of the fitted dose curve at least 0.9, where 1 is the maximum; inactive = score below 0.9.
Target: Hepatocyte nuclear factor 3-beta (Homo sapiens) (UniProt Q9Y261)
Assay: ATG_FoxA2_CIS: Attagene CIS-FACTORIAL HepG2 Assay for human Forkhead box A2 (FOXA2) (AID 2282942)
Conditions: HepG2 cis-reporter transcription factor activity, 24 h; actives raise or lower the signal
Procedure: ATG_CIS is a cell-based, multiplexed-readout assay that uses HepG2, a human liver cell line, with measurements taken at 24 hours after chemical dosing in a 24-well plate.ATG_FoxA2_CIS is one of 52 assay component(s) measured or calculated from the ATG_CIS assay. It is designed to make measurements of mRNA induction, a form of inducible reporter, as detected with fluorescence intensity signals by Reverse transcription polymerase chain reaction (RT-PCR) and Capillary electrophoresis technology.Data from the assay component ATG_FoxA2_CIS was analyzed into 1 assay endpoint. This assay endpoint, ATG_FoxA2_CIS, was analyzed with bidirectional fitting relative to DMSO as the negative control and baseline of activity. Using a type of inducible reporter, measures of mRNA for gain or loss-of-signal activity can be used to understand the reporter gene at the transcription factor-level as they relate to the gene FOXA2. Furthermore, this assay endpoint can be referred to as a primary readout, because this assay has produced multiple assay endpoints where this one serves a reporter gene function. To generalize the intended target to other relatable targets, this assay endpoint is annotated to the dna binding intended target family, where the subfamily is forkhead box protein.
Human liver HepG2 cells are transiently transfected with multiple reporter transcription units (MRTUs) in 6-well plates using FuGene 6 reagent (Roche; 3 ml FuGene/1 mg DNA). The MRTU constructs are regulated by a cis-regulating element (promoter). […] A major difference between the CIS and TRANS system is that in CIS activities of endogenous TFs are measured, whereas the TRANS assay evaluates changes in activities of exogenous, chimeric NR-Gal4 proteins. […] At the end of 24 hour incubation, total RNA was isolated using TriZol reagent (Invitrogen). The isolated RNA is then reverse-transcribed using oligo(dT) primer and Mo-MLV reverse transcriptase (Invitrogen) with DNAse I (Ambion) treatment for 30 min. The one-tenth of the produced cDNA was amplified by PCR using Taq DNA polymerase (Invitrogen) and two reporter sequence-specific primers. The PCR products were fluorescently labeled by primer extension with 6-arboxyfluorescein (6-FAM) 5'-labeled reporter sequence-specific primer (2 min at 95 C, 20 s at 68 C and 10 min at 72 C) and these products were digested with 5U of HpaI (New England Biolabs) for 2h at 37 C. The fragments were purified using Qiaquick PCR columns (Qiagen), analyzed on an ABI 3130xL genetic analyzer (Applied Biosystems) with peak positions identified by using a set of X-rhodamine (ROX)-labeled MapMarker1000 molecular weight standards (BioVentures). The raw capillary electrophoresis data was processed using Attagraph software (Attagene).

Chain of Hepatocyte nuclear factor 3-beta (Homo sapiens) (Q9Y261 whole entry, looked up): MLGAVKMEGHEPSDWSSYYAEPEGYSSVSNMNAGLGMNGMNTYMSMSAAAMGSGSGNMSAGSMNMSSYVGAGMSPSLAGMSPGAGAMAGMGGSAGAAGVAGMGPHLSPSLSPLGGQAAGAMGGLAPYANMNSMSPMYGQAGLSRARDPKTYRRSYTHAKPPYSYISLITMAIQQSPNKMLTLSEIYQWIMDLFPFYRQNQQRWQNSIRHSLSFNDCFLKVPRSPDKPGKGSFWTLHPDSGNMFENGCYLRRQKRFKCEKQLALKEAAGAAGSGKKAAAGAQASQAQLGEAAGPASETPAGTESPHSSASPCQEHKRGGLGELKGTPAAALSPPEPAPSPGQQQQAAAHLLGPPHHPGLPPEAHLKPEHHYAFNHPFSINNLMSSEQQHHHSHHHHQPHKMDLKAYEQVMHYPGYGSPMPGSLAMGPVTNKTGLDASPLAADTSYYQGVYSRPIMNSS

Compound | outcome | AC50
CCC(C)(CCCC(C)C)OC(C)=O (stereo not given) | inactive | –
C=C(C)CCCC(C)CCO (stereo not given) | inactive | –
COc1ccccc1NC(=O)CC(C)=O | inactive | –
COc1ccc2[nH]cc(CCNC(C)=O)c2c1 | inactive | –
Cc1cc(O)c(C)c(C)c1O | inactive | –
O=S(=O)(O)c1cc(S(=O)(=O)O)c2c(N=Nc3ccccc3)c(O)ccc2c1 | inactive | –
CCCO[Si](OCCC)(OCCC)OCCC | inactive | –
CCNC(=S)NCC | inactive | –
COc1ccccc1O | inactive | –
Cc1ccccc1S | inactive | –
CCCCCCCCCCCCOCCOS(=O)(=O)O | inactive | –
O=Cc1ccccc1O | inactive | –
CC/C=C\CCOC(C)OCC (stereo not given) | inactive | –
C=CC(C)CCCC(C)(C)O (stereo not given) | inactive | –
COC(=O)c1ccc(C(=O)OC)cc1 | inactive | –
CC(C)N(c1ccccc1)C(C)C | inactive | –
CC(C)(C)c1cccc(O)c1 | inactive | –
CCCCC1CCCCC(=O)O1 (stereo not given) | inactive | –
c1ccc(Sc2ccccc2)cc1 | inactive | –
CCOC(=O)C(=O)OCC | inactive | –

Compound | outcome | AC50
Cc1cc(N)n(-c2ccccc2)n1 | inactive | –
O=c1cc[nH]cc1 | inactive | –
CCOC(=O)CC1(C)OCC(C)O1 (stereo not given) | inactive | –
CCC=C(C)C=O | inactive | –
NC(N)=S | inactive | –
CCCC[N+](C)(CCCC)CCCC | inactive | –
COc1ccc(N)c(C)c1 | inactive | –
CC(=O)Oc1c(C)c(C)c2c(c1C)CC[C@@](C)(CCC[C@H](C)CCC[C@H](C)CCCC(C)C)O2 | inactive | –
CCCC(O)C(CC)CO (stereo not given) | inactive | –
CCCCCCCOC(C)=O | inactive | –
CCn1cc(C(=O)O)c(=O)c2ccc(C)nc21 | inactive | –
CC(C)N1C(=O)c2ccccc2C1=O | inactive | –
CC1=CC(O)CC(C)(C)C1 (stereo not given) | inactive | –
[Cu+] | inactive | –
C=CC(=O)OCC(CO)(COC(=O)C=C)COC(=O)C=C | – | 123 µM (active)
CCCCN(CCCC)CCCCCCN(CCCC)CCCC | inactive | –
NNC(=O)OCc1ccccc1 | inactive | –
CC(=O)OC(C)(C)C1CC=C(C)CC1 (stereo not given) | inactive | –
CCCCCCCCCOS(=O)(=O)O | inactive | –
CC(=O)CC(C)(C)C1CCCCC1 | inactive | –

— PubChem BioAssay (EPA / NIEHS)
